ELG1 genotox – genotoxicity induction in ELG1-luciferase HEK293T cells; HEK293T ELG1-luciferase reporter, luminescence, 16 h; Potency, µM (top dose mostly 46 µM), usual class: activators; 330,000 compounds, 1.3% hits; further: nearly all actives have a fitted effect of over 60% in size
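ELG1-luciferase HEK293T cells, 2,000/well; compound pinned in; 16 hr, 37 °C, 5% CO2; ONE-Glo, 30 min RT; luminescence on CCD imager.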
Rab9 prom act – activates the Rab9 promoter | Potency, µM (top dose mostly 9.22 µM), usual class: activators | 320,000 compounds, 2.8% hits | AID 485297 | Huh7 Rab9 promoter-luciferase reporter, luminescence, 24 h; further: nearly all actives have a fitted effect of over 60% in size
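Luminescence from Amplite-detected luciferase (10 minutes, ambient) reports Rab9 promoter activation. Before that, stable Rab9-luciferase Huh7 cells (1500/well, reduced-serum OP-MEM I plus 10% FBS) were exposed to compound for 24 hours at 37C.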
NPC1 prom act – activators of NPC1 promoter; 320,000 compounds, 2.4% hits; AID 485313; Potency, µM (doses to about 9.22 µM), usual class: activators; Huh7 NPC1 promoter luciferase reporter, 24 h; further: nearly all actives have a fitted effect of over 60% in size
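Quantitative HTS used a cell-based reporter: Huh7 cells stably bearing the NPC1 promoter upstream of luciferase were treated with compounds for 24 h, and promoter activation was read as luminescence.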
FLuc counter – inhibits or activates purified firefly luciferase, miR-21 counter-screen; P08659; purified FLuc, Km substrates, luminescence inhibition; Potency, µM (series often up to 57.5 µM), hits mostly inhibitors; 360,000 compounds, 6.9% hits; AID 588342; further: nearly all actives have a fitted effect of over 55% in size
Target sequence (P08659 whole entry, looked up): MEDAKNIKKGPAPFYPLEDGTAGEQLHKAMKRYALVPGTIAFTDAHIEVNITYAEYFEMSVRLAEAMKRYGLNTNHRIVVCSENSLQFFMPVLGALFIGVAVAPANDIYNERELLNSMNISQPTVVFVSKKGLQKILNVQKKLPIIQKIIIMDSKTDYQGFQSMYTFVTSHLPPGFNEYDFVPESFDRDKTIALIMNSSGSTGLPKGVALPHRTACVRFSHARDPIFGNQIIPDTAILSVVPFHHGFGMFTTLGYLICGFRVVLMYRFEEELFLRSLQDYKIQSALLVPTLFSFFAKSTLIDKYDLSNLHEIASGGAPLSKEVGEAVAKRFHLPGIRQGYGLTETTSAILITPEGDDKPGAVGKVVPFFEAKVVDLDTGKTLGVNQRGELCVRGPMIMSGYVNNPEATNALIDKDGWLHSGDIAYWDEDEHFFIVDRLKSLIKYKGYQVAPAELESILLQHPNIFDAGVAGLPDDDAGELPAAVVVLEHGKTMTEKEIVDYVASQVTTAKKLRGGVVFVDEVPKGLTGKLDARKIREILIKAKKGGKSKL
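Purified P. pyralis luciferase (10nM final) with 10uM D-luciferin and 10uM ATP (Km levels) in 50mM Tris acetate pH 7.5, 10mM Mg acetate, 0.01% Tween-20, 0.05% BSA; qHTS 6-point titration, ~60 µM downward; luminescence read.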
KinaseGlo FLuc – blocks Kinase-Glo luciferase, a counter-screen artifact; AID 1379; Kinase-Glo luciferase, ATP luminescence, 8 min; 200,000 compounds, 0.28% hits; Potency, µM (top dose mostly 38.3 µM), most hits filed as inhibitors; Q27757; further: nearly all actives have a fitted effect of over 60% in size
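Light output from Kinase-Glo luciferase with luciferin and 10 uM ATP in 50 mM imidazole pH 7.2, KCl, MgCl2, Tween 20, BSA; compound pin-delivered, 8-min ambient incubation, then luminescence read.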
SMN2 splice enh – enhancers of SMN2 splice variant expression; HEK293 SMN2-luciferase splicing reporter, luminescence, 30-36 h; Potency, µM (top dose mostly 46.1 µM), actives largely listed as activators; 210,000 compounds, 2.8% hits; further: nearly all actives have a fitted effect of over 55% in size
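HEK293 cells carry an SMN2 minigene-luciferase reporter in which exon 7 inclusion puts luciferase in frame. Cells were seeded at 2000 cells/well, attached for 10-12 hours, then exposed to compounds for 30-36 hours at 37C before ONE-Glo luminescence.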
Of the large screens only hits and unclear results are named; the others gave an inactive call. Most compounds without a hit are left out; they make up all but 7.3% or so of the library. The call rests on the fitted dose curve; in most records, active means well fitted curve in the direction sought with a large enough effect; inconclusive means small, poorly fitted or top-dose-only effect, or another doubt; inactive means no such curve, though single readings can be large; an effect the other way counts as inactive or inconclusive.

Nc1ncnc2c1nc(-c1ccccc1)n2[C@H]1O[C@@H](CO)[C@@H](O)[C@H]1O	none (no result: ELG1 genotox, Rab9 prom act, NPC1 prom act, FLuc counter)
Cc1cc(Cl)cc2c(N=Nc3ccccc3C(=O)O)c(O)[nH]c12	Rab9 prom act inconclusive, NPC1 prom act inconclusive, FLuc counter 12µM (no result: KinaseGlo FLuc, SMN2 splice enh)
CCCCC[C@H](O)/C=C/[C@H]1OC(O)C[C@H](O)[C@@H]1C/C=C\CCCC(=O)O (stereo not given in full)	none (no result: ELG1 genotox, Rab9 prom act, NPC1 prom act, FLuc counter)
O=C(NNC(=O)c1ccc([N+](=O)[O-])cc1)c1ccncc1	none
O=C(Nc1cccc(NC(=O)c2ccccc2)n1)c1ccccc1	FLuc counter 9.5µM (no result: KinaseGlo FLuc, SMN2 splice enh)
Cc1ccc(-c2ccc(SCC(=O)Nc3nonc3C)nn2)cc1	ELG1 genotox inconclusive, Rab9 prom act inconclusive, NPC1 prom act inconclusive, FLuc counter 12µM
CCCNC(=O)c1noc2c1CCc1ccccc1-2	ELG1 genotox inconclusive, Rab9 prom act inconclusive, NPC1 prom act inconclusive, FLuc counter 19µM, SMN2 splice enh 16µM
Cc1cc(C(=O)C(=O)Nc2nncs2)c(C)n1-c1ccc(Cl)cc1	none (no result: ELG1 genotox, Rab9 prom act, NPC1 prom act, KinaseGlo FLuc, SMN2 splice enh)
COC(=O)c1ccccc1C(=O)N1CCCC(CCC(=O)NCc2ccc(F)c(F)c2)C1 (stereo not given)	ELG1 genotox inconclusive, Rab9 prom act inconclusive, FLuc counter 13µM (no result: SMN2 splice enh)
O=C(COc1ccccc1Br)c1ccc(O)cc1O	FLuc counter inconclusive
COc1ccc(Nc2ncc(C(=O)Nc3ccc(F)cc3F)c3ccccc23)cc1	none (no result: ELG1 genotox, Rab9 prom act, NPC1 prom act, KinaseGlo FLuc)
Cc1nnc(N2CCCC(C(=O)Nc3cccc(C(F)(F)F)c3)C2)c2nn(-c3ccccc3)c(C)c12 (stereo not given)	none (no result: ELG1 genotox, Rab9 prom act, NPC1 prom act, KinaseGlo FLuc, SMN2 splice enh)
CCOc1cc(/C=N/N=C(N)N)ccc1OCc1ccc(Cl)cc1	FLuc counter inconclusive
COc1cc(/C=C2\SC(N3CCC(C)CC3)=NC2=O)ccc1O	ELG1 genotox 18µM, FLuc counter 11µM (no result: KinaseGlo FLuc, SMN2 splice enh)
Cc1ccc2oc(-c3cccc(NC(=S)NC(=O)c4cccs4)c3)nc2c1	ELG1 genotox inconclusive, FLuc counter 11µM
Cc1ccc(N=Nc2c(N)nn(-c3ccccc3)c2N)cc1	ELG1 genotox inconclusive, Rab9 prom act inconclusive, NPC1 prom act inconclusive, FLuc counter 6.01µM, SMN2 splice enh 10µM
COc1cc(/C=C(\C#N)c2nc3ccccc3s2)cc([N+](=O)[O-])c1O	FLuc counter 8.5µM
COc1ccc(OC)c(/C=C2\Oc3cc(OCC(=O)N4CCC(C(=O)O)CC4)ccc3C2=O)c1	none (no result: KinaseGlo FLuc, SMN2 splice enh)
O=C(O)c1csc(-c2ccc(Cl)cc2)n1	none
COc1ccc(-c2nc(C)c(CCNC(=O)c3cc(OC)c(OC)c(OC)c3)s2)cc1OC	none (no result: ELG1 genotox, Rab9 prom act, NPC1 prom act, KinaseGlo FLuc, SMN2 splice enh)
CCc1ccc2oc(-c3cccc(N)c3)nc2c1	ELG1 genotox inconclusive, Rab9 prom act 1.6µM, NPC1 prom act 0.56µM, FLuc counter 0.24µM, SMN2 splice enh 6.3µM
COc1ccc(-c2nn(-c3ccccc3)cc2/C=N/NC(=O)c2ccc(Br)o2)cc1	FLuc counter inconclusive
CCOc1ccc(Sc2cc(C(=O)NCCc3ccccc3)c3ccccc3n2)cc1	none (no result: ELG1 genotox, Rab9 prom act, NPC1 prom act, KinaseGlo FLuc, SMN2 splice enh)
CCS(=O)(=O)N1CC(=O)N(c2ccc(Cl)cc2)C(C)(C(=O)NC2CCCCC2)C1 (stereo not given)	none (no result: ELG1 genotox, Rab9 prom act, NPC1 prom act, KinaseGlo FLuc, SMN2 splice enh)
COc1ccc(C2C=C(c3ccccc3)Nc3nc(NC(=O)c4cccc([N+](=O)[O-])c4)nn32)cc1 (stereo not given)	none (no result: ELG1 genotox, Rab9 prom act, NPC1 prom act, KinaseGlo FLuc, SMN2 splice enh)
Cc1ccc2oc(-c3ccc(C)c(NC(=O)c4ccc(C(C)(C)C)cc4)c3)nc2c1	none (no result: ELG1 genotox, Rab9 prom act, NPC1 prom act, KinaseGlo FLuc)
CCC(C)OC(=O)n1ccc(C(=O)Nc2nccs2)n1 (stereo not given)	FLuc counter 17µM
Cc1[nH]n(-c2ccc(S(=O)(=O)O)cc2)c(=O)c1N=Nc1ccccc1	none (no result: ELG1 genotox, Rab9 prom act, NPC1 prom act, FLuc counter)
COc1ccccc1NS(=O)(=O)c1cccc(C(=O)N/N=C/c2ccc3c(c2)OCCO3)c1	FLuc counter 10.7µM
O=C(N/N=C\c1ccc(S(=O)(=O)O)o1)c1ccc2c(c1)OCO2	FLuc counter inconclusive (no result: KinaseGlo FLuc, SMN2 splice enh)
CCc1ccccc1NC(=O)CC1NCCNC1=O (stereo not given)	none (no result: ELG1 genotox, Rab9 prom act, NPC1 prom act, KinaseGlo FLuc)
O=C1NC(c2cccc(Br)c2)=N/C1=C\c1ccco1	Rab9 prom act inconclusive, NPC1 prom act inconclusive, FLuc counter 11µM
Cc1cc(C(=O)CSc2nncs2)c(C)n1-c1ccc2c(c1)OCO2	Rab9 prom act 2.24µM, NPC1 prom act inconclusive, FLuc counter 19µM
CCC/C=C(\CCC)C(NC(=O)C(C)(C)C)c1ccc(C(=O)OC)cc1 (stereo not given)	none (no result: ELG1 genotox, Rab9 prom act, NPC1 prom act, FLuc counter)

Bioassay records (PubChem BioAssay)
